Assay results from ChEMBL document CHEMBL3988442, “University of Dundee, Small-Polar-MMV Screening Library” (2021).

How the values were obtained:
[1] = target: T1, Aspartate--tRNA(Asp/Asn) ligase (Mycobacterium tuberculosis (strain ATCC 25618 / H37Rv)) (UniProt P9WFW3); assay: Assay for Asp RNA synthetase-1 from Mycobacterium tuberculosis; format: functional; design: scale not given: direction of the effect not stated beside the values; settings: 30 µM; note: in the data most compounds retested in dose-response had high values
T1 sequence (whole entry): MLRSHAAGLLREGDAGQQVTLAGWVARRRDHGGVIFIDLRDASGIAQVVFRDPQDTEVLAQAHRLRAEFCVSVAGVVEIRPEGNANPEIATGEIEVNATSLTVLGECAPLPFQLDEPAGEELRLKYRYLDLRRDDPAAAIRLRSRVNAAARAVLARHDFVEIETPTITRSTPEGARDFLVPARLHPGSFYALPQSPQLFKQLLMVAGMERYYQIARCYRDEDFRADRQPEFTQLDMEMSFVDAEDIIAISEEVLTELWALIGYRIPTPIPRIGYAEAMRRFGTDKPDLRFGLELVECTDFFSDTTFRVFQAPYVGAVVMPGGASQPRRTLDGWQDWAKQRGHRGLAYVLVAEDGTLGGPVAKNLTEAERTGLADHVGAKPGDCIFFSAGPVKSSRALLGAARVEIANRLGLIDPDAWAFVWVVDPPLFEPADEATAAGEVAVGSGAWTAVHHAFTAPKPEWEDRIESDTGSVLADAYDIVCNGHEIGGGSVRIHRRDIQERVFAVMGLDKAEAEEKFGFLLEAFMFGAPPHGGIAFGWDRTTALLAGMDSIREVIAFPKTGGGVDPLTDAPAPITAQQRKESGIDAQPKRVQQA

[2] = target: Shiga toxin 2 (Escherichia coli O157:H7) (UniProt P09385+P09386); assay: E. coli 0.157:H7 Shiga Toxin SOP - stx2 screening assay; format: functional; design: scale not given: direction of the effect not stated beside the values; settings: 30 µM

| SMILES | Percent Effect [1] [%] | Percent Effect [2] [%] |
| --- | --- | --- |
| OC(CN1CCN(c2ncccn2)CC1)c1cccc(F)c1 (stereo not drawn) | -3.26 | -4.85 |
| Cc1ccsc1-c1nnc(C2CCN(Cc3ccc(F)cc3)CC2)o1 | -1.86 | -123 |
| CCCN(CC)C(=O)c1cc2c(c3ccccc3n2C)n1C(=O)N(C)C | 6.03 | 2.44 |
| O=C1CCSCC(C(=O)N2CCOCC2)N1 (stereo not drawn) | 1.64 | 3.97 |
| CC(=O)N1CCN(C)CC(COCc2ccccc2)C1 (stereo not drawn) | -1.62 | -22.4 |
| COc1ccc(CCN2CCCC(Cn3nc(C)nc3C)C2)cc1 (stereo not drawn) | -3.48 | -52.1 |
| O[C@H]1[C@H](n2cc(-c3cccnc3)nn2)c2ccccc2C12CCNCC2 | -2.48 | 7.64 |
| CNS(=O)(=O)Cc1ccc(CNC(=O)c2ccc(C)[nH]c2=O)cc1 | -0.577 | -39.3 |
| CC(C)NC(=O)c1sccc1N(C)S(=O)(=O)c1ccc(Cl)cc1 | 4.25 | -18.9 |
| COc1cccc(CN2CCCC(Nc3cccc(F)c3)C2)c1O (stereo not drawn) | -1.31 | 11.2 |
| O=C(O)c1cc(S(=O)(=O)Nc2cc(F)ccc2F)cc2c1OCCO2 | -2.5 | 31.1 |
| Cc1nn(C)c(Cl)c1CNCc1cccnc1N1CCOCC1 | -7.19 | 4.19 |
| CCC(C)[C@H](NC(=O)c1cc(Br)ccc1-n1cnnn1)C(=O)OC (stereo partly drawn) | -2 | -22.1 |
| Cc1cc(C(=O)N2CCc3nnc(N)cc3C2)c(C)n1-c1cccnc1 | 7.03 | -28.4 |
| CCc1nccn1C1CCCN(C(=O)c2ccc3[nH]c(=O)[nH]c3c2)C1 (stereo not drawn) | -9.98 | -46.4 |
| COCc1nc(C(=O)NS(=O)(=O)c2ccc(C)s2)cs1 | 0.678 | -34.1 |
| Cc1noc(CCCC(=O)NC(C)c2cccnc2)n1 (stereo not drawn) | -0.922 | 31.2 |
| Fc1cccnc1CN1CCCCC1c1ccn2ccnc2n1 (stereo not drawn) | 1.4 | -17.1 |
| Cc1ccc(CNC(=O)Cn2ncc3c2c(C)nn3C)cc1 | -3.46 | -20.9 |
| COc1cccc(-n2nnc(C(=O)N3CCNC(=O)C3)c2C)c1 | -6.06 | -7.95 |
| Cc1nc(C)n(CC2CCCN2Cc2cscn2)n1 (stereo not drawn) | -5.82 | 24.1 |
| Cn1cccc1C(=O)N1CCN(Cc2ccncc2)c2ncccc2C1 | 0.0582 | -10 |
| c1ccc(CCNC2CCc3ncnn3C2)nc1 (stereo not drawn) | 5.83 | -16.7 |
| CCN(CC)c1ccc(NS(=O)(=O)c2cnn(C)c2)cn1 | 2.14 | -30.7 |
| Cc1ccsc1[C@@H]1CCN(C(=O)c2cc3ccccc3[nH]2)C[C@H]1O | -0.724 | -11.7 |

| SMILES | Percent Effect [1] [%] | Percent Effect [2] [%] |
| --- | --- | --- |
| O=C(Nc1ccc(F)cc1F)Nc1c[nH]c(=O)[nH]c1=O | 1.82 | -4.74 |
| Cn1cc(CN2CCC3(CCCN(Cc4ccccn4)C3)CC2)cn1 | -0.638 | -6.22 |
| Cc1nc[nH]c1CN1CCN(C(=O)CCC(F)(F)F)[C@H]2CS(=O)(=O)C[C@H]21 | -2.31 | 17.8 |
| Cc1noc(C(C)C)c1C(=O)NCC(c1ccsc1)N(C)C (stereo not drawn) | 3 | -2.68 |
| CCC(NC(N)=O)c1ccccc1OCC(=O)N1CCCC1 (stereo not drawn) | -1.5 | -58.1 |
| CNc1cc(C2CCCN2Cc2ccccc2C(=O)O)ccn1 (stereo not drawn) | -0.938 | -8.27 |
| CC(NC(=O)c1cccs1)C(=O)NCc1ccccc1CN1CCCC1 (stereo not drawn) | -4.19 | -31.6 |
| O=C(NCCCN1CCOCC1)c1cc(-c2ccco2)[nH]n1 | -0.98 | -21.1 |
| Cc1ccc(C(O)CNCc2c(C(C)C)nn(C)c2N(C)C)cc1 (stereo not drawn) | -5.77 | 10.4 |
| O=C(NCC1CCN(C(=O)c2ccoc2)CC1)c1ccccc1Br | -6.27 | 3.64 |
| Cc1nc(C)n(CC2CCCN2CCOc2ccc(C#N)cc2)n1 (stereo not drawn) | -3.28 | -0.486 |
| CN(C)S(=O)(=O)c1ccc(CN2CCCC2CO)o1 (stereo not drawn) | -0.169 | 24 |
| Cc1nc(NCCc2ccc(Cl)cc2)cc(C(=O)N2CCCCC2)n1 | 12.4 | -69.6 |
| COCCOCC(=O)Nc1ccc(Br)cc1F | -5.06 | -5.97 |
| O=C(NCC1CC1)[C@H]1C[C@@H]2CN(S(=O)(=O)Cc3ccccc3)C[C@H]1O2 | 4.1 | -14.6 |
| O=C([C@H]1C[C@H]2OCC[C@H]2N(C(=O)c2ccncc2)C1)N1CCCCO1 | -3.79 | -6.05 |
| Cc1cc(C)n(C2CN(CC(O)COc3ccc(F)cc3)C2)n1 (stereo not drawn) | -0.121 | 19.1 |
| CC(CNC(=O)c1ccc(F)cc1Cl)N1CCCC1 (stereo not drawn) | 0.39 | -4.69 |
| Cc1nc(C)n(CC2CCCN2Cc2nc(C3CC3)no2)n1 (stereo not drawn) | 0.278 | -16.4 |
| CSc1ccccc1CN1CCCn2nc(CNC(=O)N(C)C)cc2C1 | 2.53 | -34.2 |
| Cn1cc(CN2CC[C@@H]3[C@@H](CCC(=O)N3CCC3=CCCCC3)C2)cn1 | 0.0912 | -13 |
| CN1CCC/C1=N\S(=O)(=O)c1ccc(NC(=O)CCc2cccs2)cc1 | 1.3 | -144 |
| Cc1cc(-c2ccc(C(=O)O)cc2)nc(C2CCCN(C(C)C)C2)n1 (stereo not drawn) | -0.0735 | -2.97 |
| CC(=O)N(Cc1noc(C)n1)C1CCN(Cc2ccon2)C1 (stereo not drawn) | -1.5 | -70.9 |
| Cc1cccc(CN2C(=O)CC[C@@H]3[C@H]2CCN3CC2CCOCC2)n1 | -1.51 | -5.24 |

| SMILES | Percent Effect [1] [%] | Percent Effect [2] [%] |
| --- | --- | --- |
| O=C(NCc1cccs1)C1CN(C(=O)c2cccs2)CC12CCOCC2 (stereo not drawn) | 6.61 | 5.39 |
| NS(=O)(=O)Cc1ccc(CNC(=O)NCC2CCOC2)cc1 (stereo not drawn) | -4.55 | 26.9 |
| CNS(=O)(=O)c1ccc(C(=O)NC2CCc3nc(C)cn3C2)o1 (stereo not drawn) | -6.5 | 17.4 |
| Cc1nc(NC2CCCC2)cc(C2CCN2C(=O)c2ccccc2)n1 (stereo not drawn) | -4.99 | -18.1 |
| CCOc1ccc(Cl)c(C(=O)N2CCN(c3cnccn3)CC2)n1 | -1.79 | -46.8 |
| COC(=O)CCNC(=O)C1CC(=O)N(C2CCCC2)C1 (stereo not drawn) | 0.859 | -13.4 |
| COCCn1nc(C(=O)N2CCCC2c2cccc(F)c2)ccc1=O (stereo not drawn) | 2.11 | 1.07 |
| CN(C(=O)Cc1ccc(NC(=O)NC2CCC2)cc1)c1ccccc1 | -0.27 | -9.88 |
| c1cnnc(N2CCCC2CNc2ncnc3c2CCC3)c1 (stereo not drawn) | -0.597 | 2.94 |
| C1CC(c2noc(C3CC3)n2)CN(Cc2noc(C3CC3)n2)C1 (stereo not drawn) | -1.05 | 6.22 |
| Cc1nn(C)c(C)c1C1CCCN1C(=O)c1ccc(Cl)o1 (stereo not drawn) | -1.9 | -17.4 |
| O=C(CN1CCCC1Cn1cccn1)NC1CCOCC1 (stereo not drawn) | -1.71 | 13.3 |
| Cc1ccc(-c2nnc(SCC(=O)O)n2-c2ccc(C)cc2)cc1 | 0.544 | -4.96 |
| CCc1nc(CN2CCCC(N(C)Cc3cnn(C)c3)C2)no1 (stereo not drawn) | 0.747 | -30.2 |
| Cc1nc(CC(=O)N2CCCN(c3ccc(C#N)cc3)CC2)cs1 | -8.71 | -26.6 |
| c1cnc2c(C3CCN(Cc4ccsc4)CC3)n[nH]c2n1 | -1.29 | -14.5 |
| CC(Cn1cncn1)NCc1nncn1C1CCCCC1 (stereo not drawn) | -4.88 | 2.43 |
| Cc1ncoc1C(=O)N1CCn2c(COCC3CC3)cnc2C1C (stereo not drawn) | 7.95 | -10.6 |
| Cc1csc(C2CCCCN2C(=O)CN(C)C2CC2)n1 (stereo not drawn) | -4.06 | -4.47 |
| CCc1nc(CN2CCCN(c3ncnc4ccccc34)CC2)no1 | 13.7 | -69.3 |
| CN1CCN(CCCNC(=O)c2cc(Cl)c3c(c2)OCO3)CC1 | -5.91 | -42.5 |
| Cc1nn(C)c(C)c1NC(=O)CN1CCCC1c1noc(C2CC2)n1 (stereo not drawn) | 5.58 | -27.4 |
| COC(=O)c1ccccc1NC(=O)c1nc2ccccc2n(C)c1=O | 2.38 | -9.47 |
| CC(=O)N1CCCN(C(=O)NCc2ccccn2)CC1 | 3.93 | 16.9 |
